# Laboratory results: article PMC7862700, “An all-to-all approach to the identification of sequence-specific readers for epigenetic DNA modifications on cytosine”
# What was measured:
# Assay in all cases: DAPPL (digital affinity profiling via proximity ligation, sequencing); 10 mM Tris-HCl pH 7.5, 50 mM NaCl, 1 mM DTT, 4% glycerol, room temperature, 30 min; GST-TFs on glutathione beads, 16-mer random dsDNA library, 0.1% formaldehyde crosslink after washing; high values mean tight binding
# Conditions in all cases: protein: recombinant; tags: N-terminal GST; dsDNA, one strand shown
# SPIC = molecular target: T1, SPIC (Homo sapiens, UniProt Q8N5J4 1-248)
# T1 sequence: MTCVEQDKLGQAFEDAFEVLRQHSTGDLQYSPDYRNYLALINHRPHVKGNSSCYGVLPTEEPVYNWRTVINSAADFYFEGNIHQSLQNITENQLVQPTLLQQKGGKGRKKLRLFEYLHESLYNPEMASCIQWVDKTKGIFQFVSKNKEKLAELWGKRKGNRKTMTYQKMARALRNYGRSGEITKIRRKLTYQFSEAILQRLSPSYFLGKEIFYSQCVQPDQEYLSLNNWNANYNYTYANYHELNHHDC
# Outline: (§1)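 Pools were built from human transcription factors expressed in yeast as GST fusions, captured on glutathione beads and DNA-barcoded, along with a tag-only sample. Incubation with 200 nmole of a 16-mer random double-stranded DNA library lasted 30 min at room temperature in Tris/NaCl/DTT/glycerol buffer, and was followed by washing, 0.1% formaldehyde crosslinking, proximity ligation, PCR amplification and Illumina NextSeq500 sequencing. Binding signal is the quotient of each hexamer's read frequency for a factor and its frequency for the tag-only sample.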
# ELF4 = ELF4 (Homo sapiens, UniProt Q99607 1-663)
# Outline: as §1
# ELF3 = molecular target: T2, ELF3 (Homo sapiens, UniProt P78545 1-371)
# T2 sequence: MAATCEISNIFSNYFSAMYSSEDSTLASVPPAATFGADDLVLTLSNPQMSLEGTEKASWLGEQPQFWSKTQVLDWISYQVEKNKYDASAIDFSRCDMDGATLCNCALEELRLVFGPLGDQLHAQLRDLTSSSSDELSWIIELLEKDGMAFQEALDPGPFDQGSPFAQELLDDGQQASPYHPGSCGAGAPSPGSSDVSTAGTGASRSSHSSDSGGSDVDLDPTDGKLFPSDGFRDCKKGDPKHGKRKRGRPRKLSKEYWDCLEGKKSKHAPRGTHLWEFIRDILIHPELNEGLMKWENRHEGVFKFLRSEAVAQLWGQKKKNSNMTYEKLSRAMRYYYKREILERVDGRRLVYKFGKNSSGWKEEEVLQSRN
# Outline: as §1
# CRX = CRX (Homo sapiens, UniProt O43186 1-299)
# Outline: as §1
# ETV1 = ETV1 (Homo sapiens, UniProt P50549 1-477)
# Outline: as §1
# ELK4 = molecular target: T3, ELK4 (Homo sapiens, UniProt P28324-2 1-405)
# T3 sequence: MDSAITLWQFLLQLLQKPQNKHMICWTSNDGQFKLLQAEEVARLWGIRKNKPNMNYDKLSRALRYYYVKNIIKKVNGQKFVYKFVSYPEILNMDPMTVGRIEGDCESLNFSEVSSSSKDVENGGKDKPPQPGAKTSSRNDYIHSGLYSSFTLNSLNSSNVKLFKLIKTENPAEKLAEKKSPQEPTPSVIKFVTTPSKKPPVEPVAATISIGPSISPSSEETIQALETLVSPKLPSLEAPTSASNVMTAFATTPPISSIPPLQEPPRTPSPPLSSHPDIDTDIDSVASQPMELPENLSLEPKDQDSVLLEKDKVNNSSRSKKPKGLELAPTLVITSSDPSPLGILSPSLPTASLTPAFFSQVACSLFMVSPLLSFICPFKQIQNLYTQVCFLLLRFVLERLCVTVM
# Outline: as §1
# GABPA = molecular target: T4, GABPA (Homo sapiens, UniProt Q06546 1-454)
# T4 sequence: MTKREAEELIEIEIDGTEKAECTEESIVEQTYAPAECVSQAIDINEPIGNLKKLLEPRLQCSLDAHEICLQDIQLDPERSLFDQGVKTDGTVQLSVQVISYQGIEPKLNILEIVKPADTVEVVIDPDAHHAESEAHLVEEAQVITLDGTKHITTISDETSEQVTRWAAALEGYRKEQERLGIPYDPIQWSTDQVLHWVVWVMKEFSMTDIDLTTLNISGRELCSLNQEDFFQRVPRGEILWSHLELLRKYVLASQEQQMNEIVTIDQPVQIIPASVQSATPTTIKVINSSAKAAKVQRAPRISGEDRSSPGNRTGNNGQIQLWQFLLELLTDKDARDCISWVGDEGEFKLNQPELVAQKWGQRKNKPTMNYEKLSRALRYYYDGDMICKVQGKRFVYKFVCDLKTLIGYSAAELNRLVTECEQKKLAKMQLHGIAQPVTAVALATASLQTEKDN
# Outline: as §1
# ERG = molecular target: T5, ERG (Homo sapiens, UniProt P11308 1-479)
# T5 sequence: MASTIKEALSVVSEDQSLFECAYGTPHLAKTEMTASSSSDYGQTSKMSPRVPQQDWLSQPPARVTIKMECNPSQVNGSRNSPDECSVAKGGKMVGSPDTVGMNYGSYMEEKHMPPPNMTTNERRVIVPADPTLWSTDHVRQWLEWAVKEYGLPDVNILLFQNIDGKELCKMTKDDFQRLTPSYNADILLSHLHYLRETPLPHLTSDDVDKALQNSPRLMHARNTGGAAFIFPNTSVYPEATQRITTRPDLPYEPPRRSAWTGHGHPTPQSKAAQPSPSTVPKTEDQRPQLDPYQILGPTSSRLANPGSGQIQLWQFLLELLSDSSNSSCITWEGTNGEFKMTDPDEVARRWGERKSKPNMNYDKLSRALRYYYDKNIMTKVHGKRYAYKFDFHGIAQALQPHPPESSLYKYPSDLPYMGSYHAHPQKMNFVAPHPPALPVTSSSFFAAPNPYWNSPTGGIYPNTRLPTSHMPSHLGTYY
# Outline: as §1
# ELF1 = ELF1 (Homo sapiens, UniProt P32519 1-619)
# Outline: as §1
# SPI1 = SPI1 (Homo sapiens, UniProt P17947 1-270)
# Outline: as §1
# SPIB = SPIB (Homo sapiens, UniProt Q01892 1-262)
# Outline: as §1
# ELK3 = molecular target: T6, ELK3 (Homo sapiens, UniProt P41970 1-407)
# T6 sequence: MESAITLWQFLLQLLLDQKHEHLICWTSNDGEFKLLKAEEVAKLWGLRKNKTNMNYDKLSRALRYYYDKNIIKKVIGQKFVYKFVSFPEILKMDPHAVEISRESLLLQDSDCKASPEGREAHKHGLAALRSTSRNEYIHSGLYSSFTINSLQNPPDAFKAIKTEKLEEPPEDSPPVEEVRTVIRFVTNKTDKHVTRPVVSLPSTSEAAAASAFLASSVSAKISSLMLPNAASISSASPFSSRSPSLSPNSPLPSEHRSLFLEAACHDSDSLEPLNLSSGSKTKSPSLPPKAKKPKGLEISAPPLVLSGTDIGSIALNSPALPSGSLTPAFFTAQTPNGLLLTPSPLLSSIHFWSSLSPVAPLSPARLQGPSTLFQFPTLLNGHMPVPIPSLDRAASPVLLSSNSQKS
# Outline: as §1
# FEV = molecular target: T7, FEV (Homo sapiens, UniProt Q99581 1-238)
# T7 sequence: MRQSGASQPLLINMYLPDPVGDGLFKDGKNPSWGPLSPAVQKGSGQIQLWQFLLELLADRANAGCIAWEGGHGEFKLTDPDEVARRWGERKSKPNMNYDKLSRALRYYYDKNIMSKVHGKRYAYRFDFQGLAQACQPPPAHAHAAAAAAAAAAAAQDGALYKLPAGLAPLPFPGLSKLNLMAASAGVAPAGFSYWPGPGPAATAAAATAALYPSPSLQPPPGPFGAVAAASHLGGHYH
# Outline: as §1
# ETS2 = molecular target: T8, ETS2 (Homo sapiens, UniProt P15036 1-469)
# T8 sequence: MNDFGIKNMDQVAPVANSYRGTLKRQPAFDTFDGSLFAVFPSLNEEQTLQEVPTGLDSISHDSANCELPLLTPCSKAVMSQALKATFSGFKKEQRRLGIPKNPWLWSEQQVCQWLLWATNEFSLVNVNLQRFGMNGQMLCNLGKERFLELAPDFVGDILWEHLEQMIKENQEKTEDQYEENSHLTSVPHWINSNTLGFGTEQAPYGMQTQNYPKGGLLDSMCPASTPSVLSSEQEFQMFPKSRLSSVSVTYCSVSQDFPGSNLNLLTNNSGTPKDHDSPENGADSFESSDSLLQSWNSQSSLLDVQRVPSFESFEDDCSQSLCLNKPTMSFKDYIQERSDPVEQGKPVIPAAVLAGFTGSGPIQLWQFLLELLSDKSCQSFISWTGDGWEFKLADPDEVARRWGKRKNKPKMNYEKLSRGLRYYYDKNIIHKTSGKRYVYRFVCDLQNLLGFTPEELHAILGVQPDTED
# Outline: as §1
# ETV7 = molecular target: T9, ETV7 (Homo sapiens, UniProt Q9Y603 1-341)
# T9 sequence: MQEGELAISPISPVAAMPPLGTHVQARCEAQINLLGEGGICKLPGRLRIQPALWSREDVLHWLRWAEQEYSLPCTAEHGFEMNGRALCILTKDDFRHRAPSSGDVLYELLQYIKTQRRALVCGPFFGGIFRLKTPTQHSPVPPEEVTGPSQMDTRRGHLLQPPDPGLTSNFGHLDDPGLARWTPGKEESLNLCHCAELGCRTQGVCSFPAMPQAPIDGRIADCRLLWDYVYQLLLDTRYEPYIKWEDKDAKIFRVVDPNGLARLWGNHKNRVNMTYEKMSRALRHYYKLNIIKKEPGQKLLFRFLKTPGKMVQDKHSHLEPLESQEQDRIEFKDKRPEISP
# Outline: as §1
# ETV6 = ETV6 (Homo sapiens, UniProt P41212 1-452)
# Outline: as §1
# Chain of ELF4 (Q99607 whole entry): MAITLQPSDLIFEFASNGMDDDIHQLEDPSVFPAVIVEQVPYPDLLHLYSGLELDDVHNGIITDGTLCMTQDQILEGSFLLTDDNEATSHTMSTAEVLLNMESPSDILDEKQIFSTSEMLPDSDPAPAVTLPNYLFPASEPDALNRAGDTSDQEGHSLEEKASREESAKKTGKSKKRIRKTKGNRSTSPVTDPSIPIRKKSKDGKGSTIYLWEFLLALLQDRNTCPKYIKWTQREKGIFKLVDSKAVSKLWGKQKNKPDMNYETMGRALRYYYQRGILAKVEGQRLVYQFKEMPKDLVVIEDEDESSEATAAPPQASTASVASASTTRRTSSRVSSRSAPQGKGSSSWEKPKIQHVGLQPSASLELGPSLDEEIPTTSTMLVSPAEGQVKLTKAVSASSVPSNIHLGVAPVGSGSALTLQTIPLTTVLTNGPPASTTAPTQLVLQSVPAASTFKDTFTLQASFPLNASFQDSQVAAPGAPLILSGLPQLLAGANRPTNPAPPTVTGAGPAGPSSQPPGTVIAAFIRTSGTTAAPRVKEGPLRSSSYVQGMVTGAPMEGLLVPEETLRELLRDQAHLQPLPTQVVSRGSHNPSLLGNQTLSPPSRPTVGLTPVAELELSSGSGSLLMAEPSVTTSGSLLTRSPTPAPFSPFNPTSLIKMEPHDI
# Chain of ELF1 (P32519 whole entry): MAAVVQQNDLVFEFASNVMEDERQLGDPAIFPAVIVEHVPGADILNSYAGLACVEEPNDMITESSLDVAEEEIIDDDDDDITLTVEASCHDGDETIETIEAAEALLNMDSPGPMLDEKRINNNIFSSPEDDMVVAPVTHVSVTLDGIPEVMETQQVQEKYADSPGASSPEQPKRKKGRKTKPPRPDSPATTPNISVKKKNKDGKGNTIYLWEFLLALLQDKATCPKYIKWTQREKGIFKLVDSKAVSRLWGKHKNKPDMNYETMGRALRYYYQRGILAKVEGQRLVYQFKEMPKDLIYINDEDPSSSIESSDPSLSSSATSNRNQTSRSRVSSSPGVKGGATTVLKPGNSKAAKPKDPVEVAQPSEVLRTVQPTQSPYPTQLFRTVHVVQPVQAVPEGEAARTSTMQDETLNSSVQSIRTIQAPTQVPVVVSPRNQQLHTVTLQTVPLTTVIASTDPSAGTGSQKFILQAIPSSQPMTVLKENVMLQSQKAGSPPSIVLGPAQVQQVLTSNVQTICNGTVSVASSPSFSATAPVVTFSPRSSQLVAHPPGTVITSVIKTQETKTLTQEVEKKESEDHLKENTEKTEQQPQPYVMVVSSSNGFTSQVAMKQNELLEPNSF
# Chain of ETV1 (P50549 whole entry): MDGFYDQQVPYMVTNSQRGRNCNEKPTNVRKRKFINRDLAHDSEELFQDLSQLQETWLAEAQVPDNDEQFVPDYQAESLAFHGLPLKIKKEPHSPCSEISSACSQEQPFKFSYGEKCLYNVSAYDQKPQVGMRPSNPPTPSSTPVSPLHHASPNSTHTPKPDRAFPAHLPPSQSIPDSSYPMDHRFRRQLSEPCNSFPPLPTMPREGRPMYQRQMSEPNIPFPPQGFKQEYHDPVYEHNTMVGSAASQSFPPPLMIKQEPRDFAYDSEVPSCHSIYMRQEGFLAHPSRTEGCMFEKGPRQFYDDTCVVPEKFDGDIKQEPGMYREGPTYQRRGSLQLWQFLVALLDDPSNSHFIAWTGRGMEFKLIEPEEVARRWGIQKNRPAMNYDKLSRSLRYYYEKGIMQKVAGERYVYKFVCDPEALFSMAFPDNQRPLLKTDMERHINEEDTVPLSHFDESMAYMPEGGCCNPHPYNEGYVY
# Chain of ETV6 (P41212 whole entry): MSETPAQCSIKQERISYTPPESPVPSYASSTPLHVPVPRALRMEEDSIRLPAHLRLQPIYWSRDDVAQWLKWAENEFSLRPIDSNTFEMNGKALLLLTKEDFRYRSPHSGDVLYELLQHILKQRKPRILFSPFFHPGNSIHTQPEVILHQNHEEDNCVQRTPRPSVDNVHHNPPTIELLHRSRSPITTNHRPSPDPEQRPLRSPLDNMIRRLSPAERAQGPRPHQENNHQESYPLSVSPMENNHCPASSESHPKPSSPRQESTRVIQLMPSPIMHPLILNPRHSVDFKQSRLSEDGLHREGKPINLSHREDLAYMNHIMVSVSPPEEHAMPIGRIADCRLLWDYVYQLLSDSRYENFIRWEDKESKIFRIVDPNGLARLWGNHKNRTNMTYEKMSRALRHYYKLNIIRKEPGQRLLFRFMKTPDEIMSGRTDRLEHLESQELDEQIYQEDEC
# Chain of CRX (O43186 whole entry): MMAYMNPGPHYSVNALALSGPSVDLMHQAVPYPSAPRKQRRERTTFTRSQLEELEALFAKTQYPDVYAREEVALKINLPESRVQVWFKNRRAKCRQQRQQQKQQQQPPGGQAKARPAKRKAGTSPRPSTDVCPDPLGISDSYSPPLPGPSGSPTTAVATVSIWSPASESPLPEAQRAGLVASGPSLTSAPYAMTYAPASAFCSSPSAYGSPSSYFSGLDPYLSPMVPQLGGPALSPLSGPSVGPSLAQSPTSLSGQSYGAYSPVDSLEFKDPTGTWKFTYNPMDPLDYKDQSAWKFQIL
# Chain of SPIB (Q01892 whole entry): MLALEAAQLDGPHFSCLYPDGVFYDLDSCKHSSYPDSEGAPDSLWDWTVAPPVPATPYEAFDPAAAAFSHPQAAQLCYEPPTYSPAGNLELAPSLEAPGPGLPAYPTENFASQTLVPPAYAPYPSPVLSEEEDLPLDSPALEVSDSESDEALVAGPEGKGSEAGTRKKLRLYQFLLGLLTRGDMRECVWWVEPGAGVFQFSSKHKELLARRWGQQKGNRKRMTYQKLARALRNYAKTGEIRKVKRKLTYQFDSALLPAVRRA
sequence,measurement,setting,value
CTAAGG,binding signal,SPIC,"1.06 fold enrichment (6-mer frequency, TF over GST control)"
same,binding signal,ELF4,"1.02 fold enrichment (6-mer frequency, TF over GST control)"
same,binding signal,ELF3,"1.02 fold enrichment (6-mer frequency, TF over GST control)"
same,binding signal,CRX,"1.12 fold enrichment (6-mer frequency, TF over GST control)"
same,binding signal,ETV1,"1.01 fold enrichment (6-mer frequency, TF over GST control)"
GTTGGC,binding signal,SPIC,"1.09 fold enrichment (6-mer frequency, TF over GST control)"
AGGGCC,binding signal,SPIC,"1.02 fold enrichment (6-mer frequency, TF over GST control)"
same,binding signal,ELK4,"1.1 fold enrichment (6-mer frequency, TF over GST control)"
GTGGCC,binding signal,GABPA,"1.06 fold enrichment (6-mer frequency, TF over GST control)"
same,binding signal,ERG,"1.1 fold enrichment (6-mer frequency, TF over GST control)"
same,binding signal,ELF1,"1.05 fold enrichment (6-mer frequency, TF over GST control)"
same,binding signal,SPI1,"1.2 fold enrichment (6-mer frequency, TF over GST control)"
same,binding signal,SPIB,"1.2 fold enrichment (6-mer frequency, TF over GST control)"
same,binding signal,ELK3,"1.22 fold enrichment (6-mer frequency, TF over GST control)"
same,binding signal,FEV,"1.14 fold enrichment (6-mer frequency, TF over GST control)"
same,binding signal,SPIC,"1.02 fold enrichment (6-mer frequency, TF over GST control)"
same,binding signal,ELF4,"1.02 fold enrichment (6-mer frequency, TF over GST control)"
same,binding signal,ELK4,"1.03 fold enrichment (6-mer frequency, TF over GST control)"
same,binding signal,ELF3,"1.09 fold enrichment (6-mer frequency, TF over GST control)"
same,binding signal,ETS2,"1.01 fold enrichment (6-mer frequency, TF over GST control)"
same,binding signal,ETV7,"1.01 fold enrichment (6-mer frequency, TF over GST control)"
same,binding signal,ETV6,"1.1 fold enrichment (6-mer frequency, TF over GST control)"
